In ChEMBL document CHEMBL3988442, “University of Dundee, Small-Polar-MMV Screening Library” (2021):
The whole screen tested about 69,000 compounds, of which about 950 (1.4%) showed an effect of 50% or more. What follows is part of a selection rich in strong results, with near analogues and random picks from the rest.

System: Mycobacterium tuberculosis
Test: Cornell M. t heat shock assay; also: in the data most compounds retested in dose-response had high values
Format: functional, organism-based
Parameters: dose or concentration left out as unconfirmed

Row | SMILES | Percent Effect [%]
1 | COc1ccc2nnc(C(=O)NC3CCCC3)nc2c1 | 57.83
2 | NC(=O)N1CCC2(CC1)CN(Cc1cccnc1)C(=O)CO2.O=C(O)C(F)(F)F | -31.58
3 | CCOCC1CN(CC2CC2)Cc2nn(CC3CC3)cc21.O=C(O)C(F)(F)F (configuration not stated) | 0.05869
4 | CC(=O)N1CCN(c2cc(C3CCNCC3)ccn2)CC1.Cl.Cl | 2.778
5 | COCCC(=O)N1C[C@H]2CN(Cc3cccc(C)n3)C(=O)[C@H]2C1.O=C(O)C(F)(F)F | -12.42
6 | O=C(NCCOCCO)c1cccnc1Oc1ccc(Cl)cc1 | 43.92
7 | CN1CCOCC2(CCCN(C(=O)c3ccc(-n4cccc4)cc3)C2)C1.O=C(O)C(F)(F)F (configuration not stated) | -38
8 | Fc1ccc(CN2CCOC[C@H](Oc3cccnc3)C2)cc1 | -34.69
9 | COc1cccc(CNC2CCCOc3cc(C)ccc32)n1 (configuration not stated) | -23.35
10 | CC(C)N1CCc2nnc(COc3cncnc3)n2CC1.O=C(O)C(F)(F)F | -11.8
11 | CC(C)[C@H](N)CC(=O)Nc1nc(-c2cnc(N3CCOCC3)nc2)cs1.Cl | -24.08
12 | CSCC(=O)Nc1nccn1Cc1ccc(Br)cc1 | 103.2
13 | COC1CN(C(=O)CC2CCCC2)CCC(=O)N(C)c2ccccc21 (configuration not stated) | 50.44
14 | O=C(O)C(F)(F)F.O=C(c1ccsc1)N1C[C@H]2CCC[C@@]2(COCc2cccnc2)C1 | -16.41
15 | CC(C)n1cnnc1CN(C)Cc1cnc(-c2ccccn2)nc1 | 32.7
16 | CC(=O)Nc1nc(-c2ccccc2)c[nH]1 | -15.03
17 | CC(C)N1CCO[C@H]2CN(C(=O)c3ccsc3)C[C@H]21.O=C(O)C(F)(F)F | -22.87
18 | Cc1ccc2c(c1)OCCCC2NCc1nccn1Cc1ccccc1 (configuration not stated) | 101.1
19 | CC(=O)N1CCCC1c1csc(Nc2cnccn2)n1 (configuration not stated) | -5.066
20 | Cc1cnccc1CN1CC[C@H](Oc2cccc(F)c2)[C@@](C)(O)C1 | 101.8
21 | COc1cccc(CN2CCc3nc4ccsc4c(=O)n3CC2)c1.Cl | -5.651
22 | Cc1cccc(CN2CC[C@H]3O[C@H](C(=O)Nc4cnccn4)CC[C@H]32)n1.O=C(O)C(F)(F)F.O=C(O)C(F)(F)F | -10.98
23 | O=C(CN1CC(c2nc(-c3ccco3)no2)C1)NCCc1ccccc1.O=C(O)C(=O)O | -7.325

Row | SMILES | Percent Effect [%]
24 | Cc1cc(N(C)Cc2ccsc2)n2nc(C)c(C)c2n1 | 86.91
25 | Cc1ccc(C(C)N(C)Cc2nc3c(cnn3C)c(=O)[nH]2)c(C)c1 (configuration not stated) | -15.24
26 | COc1cc(C(=O)NS(=O)(=O)c2cccc(C#N)c2)cc(OC)c1Br | -8.929
27 | COCC(=O)NC(C)Cc1ccc(Br)cc1 (configuration not stated) | 38.61
28 | Cc1cnc(C(=O)N2C[C@H]3CC[C@@H]2CN(c2cnccn2)C3)cn1 | -7.052
29 | COc1c(CNC(c2ccccc2F)c2nccn2C)c(C)nn1C (configuration not stated) | -25.27
30 | CC1c2ncc(CNC(=O)C3CC3)n2CCN1Cc1cccnc1.O=C(O)C(F)(F)F.O=C(O)C(F)(F)F (configuration not stated) | -10.62
31 | O=C(c1cc(COc2ccc3c(c2)OCO3)[nH]n1)N1CCSCC1 | 62.66
32 | CC(=O)Nc1cccc(CN2CCCC2C(=O)Nc2nccs2)c1 (configuration not stated) | -15.37
33 | Cn1ccnc1-c1ccc(NCC2COc3ccccc3O2)nn1 (configuration not stated) | 32.53
34 | Cc1ccc(C(=O)N2CCC3(CCN3Cc3ccc(F)cc3)C2)cn1.O=C(O)C(F)(F)F (configuration not stated) | 99.27
35 | COCCNS(=O)(=O)c1cccc2c1CN(C(=O)c1ccccc1)CC2 | -0.08173
36 | COc1ccc(F)c(CN2CCC(c3cc(O)nc(C)n3)C2)c1.O=C(O)CC(O)(CC(=O)O)C(=O)O (configuration not stated) | -13.93
37 | Cc1ncc2c(n1)CCCC2NC(=O)c1ccc(Cn2cccn2)cc1 (configuration not stated) | 72.35
38 | O=C(O)C(F)(F)F.c1ccc2c(c1)N(CC1CCOC1)CC21CCN(c2cnccn2)CC1 (configuration not stated) | 16.03
39 | O=C(c1ccon1)N1CCc2ncnc(NCc3ccccn3)c2CC1 | 76.86
40 | Cl.O=C(C1CCCCC1)N1C[C@H]2CNC[C@H]2C1 | -3.289
41 | Cc1nccn1CCCn1cncc1-c1ccc2c(c1)CCC(C)N2C.Cl (configuration not stated) | 8.681
42 | O=C(CCc1ccccc1)NCC1CCN(Cc2ccsc2)CC1 | -20.67
43 | CN(Cc1nccs1)c1nc(-c2ccccn2)nc2c1CCNCC2 | 47.94
44 | CN(Cc1cccc2cccnc12)C1CCS(=O)(=O)C1.O=C(O)CC(O)(CC(=O)O)C(=O)O (configuration not stated) | -10.77
45 | COc1ccc(OC)c([C@@H]2N[C@H](c3nccs3)Cc3ccsc32)c1 | 6.308
46 | Cl.Cl.O=C(NCc1cncc2c1CCN(C1CCOCC1)C2)c1ccno1 | 18.25

Row | SMILES | Percent Effect [%]
47 | Cc1ccc(N2CC[C@H]3O[C@H](C(=O)NCc4ccco4)CC[C@H]32)nn1.O=C(O)C(F)(F)F | -36.19
48 | O=C(CCC1CCCO1)NCCCO (configuration not stated) | -7.133
49 | CCOC1COC2(CCN(Cc3ccc(C)cc3)CC2)C1.O=C(O)C(F)(F)F (configuration not stated) | -2.769
50 | O=C(O)C(F)(F)F.c1cnc(N2CCC3(CC2)CN(CC2CC2)c2ccccc23)nc1 | 54.56
51 | Cc1cnc(C(=O)N2CCC3(CCN3Cc3ccc(F)cc3)C2)cn1.O=C(O)C(F)(F)F (configuration not stated) | -3.427
52 | CC(C)N(C)CC(=O)NC1CCc2nccn2C1 (configuration not stated) | -3.465
53 | CCCn1ccnc1CNC(=O)C1COc2cc(OC)ccc2C1 (configuration not stated) | 80.42
54 | Cn1cc(N2CC3(CCN(CC4CCC4)CC3)OCC2=O)cn1.O=C(O)C(F)(F)F | 10.75
55 | Cc1cc(NC(=O)c2nc(N3CCCC3)ncc2Cl)nc(C(C)C)n1 | 105.6
56 | c1ccc2sc(N3CCCN(c4ncnc5c4CCNC5)CC3)nc2c1 | 53.45
57 | Cc1ccc(CNCc2nccn2C)c(OC(C)(C)C)c1 | 50.94
58 | CCc1nc(CNC(C)Cn2cccn2)cs1 (configuration not stated) | 11.1
59 | CC(C)(C)c1cc(NC(=O)CN2CCCC2Cn2cccn2)on1 (configuration not stated) | 77.39
60 | Cc1noc(CNc2c(N3CCCC3)cccc2N2CCCC2)n1 | 25.1
61 | CCN1C[C@@H]2CN(C(=O)c3cccn3C)C[C@@H]2C1=O | 97.42
62 | CS(=O)(=O)Nc1cnn(Cc2cccc(Cl)c2)c1 | -3.827
63 | CCN1C(=O)CC[C@]12CC[C@@H](NC(=O)NCc1cccnc1)CC2.O=C(O)C(F)(F)F | 4.335
64 | CCOc1ccccc1C1CCCN1.Cl (configuration not stated) | 3.065
65 | CN(Cc1nc(N)nc(N(C)C)n1)Cc1cccc2ccccc12 | -5.133
66 | CCC(CC)C(=O)N1CCOC2(COCCN(CC(=O)NC)C2)C1.O=C(O)C(F)(F)F (configuration not stated) | -7.076
67 | COc1cc(Cl)cc(CN2CCCC(N3CCOCC3)C2)c1OC (configuration not stated) | 2.91
68 | COc1cc(C)sc1C(=O)NCCC(=O)N(C)c1ccccc1 | 0.1249
69 | CCOC(=O)CSc1nnc([C@@H](N)C(C)C)o1.Cl | -3.757

Row | SMILES | Percent Effect [%]
70 | CCOCC1CN(Cc2cnn(C)c2)Cc2nn(CC3CC3)cc21.O=C(O)C(F)(F)F (configuration not stated) | 2.131
71 | Cc1nc(CN2C[C@@H]3COC[C@]3(COCC(=O)N(C)C)C2)cs1.O=C(O)C(F)(F)F | -21.91
72 | CCc1cc(NC2CCOCC2)n2nc(C)c(C)c2n1 | -7.332
73 | Cl.FC(F)CNc1cnc(C2CCCN2)cn1 (configuration not stated) | -21.09
74 | Cc1nc2sccn2c1CN(CCCN(C)C)Cc1ccccn1.O=C(O)CC(O)(CC(=O)O)C(=O)O | -0.915
75 | O=C(C1CCC1)N1C[C@@H]2CC[C@H](C1)N(S(=O)(=O)c1ccccc1)C2 | -12.74
76 | Cn1ncc2c(=O)[nH]c(CN3CCCC3c3ccsc3)nc21 (configuration not stated) | -12.54
77 | Cc1ccc(CCNC(=O)c2cccnc2)o1 | 80.23
78 | COc1c(CNCc2ccc(C(=O)N3CCCC3)cc2)c(C)nn1C.Cl | -14.26
79 | Cc1cc(C)n(CC2CCCCN2CC(=O)Nc2nnc(C)s2)n1 (configuration not stated) | 10.12
80 | CCC1(CC)Cc2ccccc2-c2nc(NCCCO)[nH]c(=O)c21 | 0.6588
81 | CC(Cn1cccn1)NCc1csc(-c2cccs2)n1 (configuration not stated) | 54.31
82 | O=c1cc(C2CCNCC2)nc(CCc2ccccn2)[nH]1 | 6.043
83 | O=C(O)C(F)(F)F.c1cnc(N2CCC3(CCCN(Cc4ccncc4)C3)CC2)nc1 | -2.214
84 | COc1ccc(-c2cnc(N)nc2C2CCCNC2)cc1.Cl (configuration not stated) | 9.716
85 | Cc1cnn(C2CN(Cc3noc(C4CC4)n3)C2)c1 | 9.159
86 | O=C(O)C(F)(F)F.c1cnc(N2Cc3nccn3CC(COc3cccnc3)C2)nc1 (configuration not stated) | -4.281
87 | Cl.Fc1ccc(Cc2cnc(C3CCCN3)cn2)cc1 (configuration not stated) | -27.64
88 | Cc1cccc(C2CCCN2Cc2nc(N)nc(N(C)C)n2)c1C (configuration not stated) | 47.4
89 | Fc1cnc(N2CCCC3(CCN(Cc4ccco4)C3)C2)nc1.O=C(O)C(F)(F)F.O=C(O)C(F)(F)F (configuration not stated) | -39.88
90 | NC(=O)Cc1ccc(OCc2noc(C(=O)N3CCCC3)n2)cc1 | -10.23
91 | O=C(O)C(F)(F)F.O=C(O)C(F)(F)F.O=C(c1cccc(F)c1)N1CCN2C[C@H](OCc3cccnc3)C[C@H]2C1 | -1.159
92 | O=C(N1CCCCC1)N1CCN(CC(O)c2ccccc2)CC1 (configuration not stated) | -21.19
